High-throughput results from PubChem.
AMA1 RON2 block: inhibitors of Plasmodium falciparum AMA1-RON2 interaction; AID 720542; AlphaScreen AMA1-biotinylated RON2 peptide binding; Potency, µM (doses to about 58.2 µM), for inactives: top-dose activity change, negative = inhibition, most hits filed as inhibitors; 360,000 tested, 0.2% active;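 also: potency is read from the fitted curve at half-maximal effect; 0% = vehicle wells and -100% = peptide control; nearly all actives have a fitted effect of over 45% in size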
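AMA1 (3D7) with his tag at 25 nM final met compounds first, then biotinylated RON2 peptide at 25 nM; detection used donor plus acceptor beads, 10 µg/mL apiece, read by AlphaScreen after 30 min at room temperature.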
Pf growth 96h: inhibits malaria parasite growth, 96 h; P. falciparum luciferase reporter growth, 96 h; Potency, µM (titrated, usually from 28.7 µM), inactives show at the top dose activity change, negative = inhibition, most hits filed as inhibitors; 320,000 tested, 6.9% active; AID 504834; also: potency is read from the fitted curve at half-maximal effect; % is scaled to controls: 0 for no effect and ±100 for the full control effect
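Two-generation exposure (96 h) targets delayed-death phenotype. Reporter parasites carrying integrated firefly luciferase, in red cells at 2% hematocrit and 0.05% parasitemia final, kept at 37 C, 5% CO2; luminescence loss indicates inhibition.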
HCV inhibitor: inhibitors of hepatitis C virus infection; 340,000 tested, 3.4% active; Huh7.5.1 HCVcc-Cre infection, luciferase reporter, 44 h; Potency, µM (titrated, usually from 41.8 µM), inactives show at the highest dose activity change, negative = inhibition, usual class: inhibitors; also: potency is read from the fitted curve at half-maximal effect; % is scaled to controls: 0 for no effect and ±100 for the full control effect
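Seed cells (1,000/well) for 4 h; treat with compound and infect with HCVcc-Cre, moi about 0.5. Incubate 44 h, then detect luciferase activity.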
Cycloheximide cs: counter-screen hit for Shiga toxin inhibitors, cycloheximide; cell reporter, cycloheximide protein synthesis inhibition counterscreen; max response, %; 300,000 tested, 12% active; AID 2314; in the data active = max response mostly above about 13%, no sharp cut-off; inactive = mostly below about 14%; also: read at 38.3 µM for the half of the compounds with a filed dose; 0% is about no effect
Shiga toxin inh: Shiga toxin inhibition | inhibition, % at 38.7 µM | AID 2315 | Vero cells, Shiga toxin protein synthesis inhibition reporter | 290,000 tested, 9.2% active; in the data active = inhibition mostly above about 28%, no sharp cut-off; inactive = mostly below about 43%; also: 0% is about no effect
Pf growth 48h: P. falciparum growth inhibition at 48 hours (one generation); P. falciparum luciferase growth in erythrocytes, 48 h; Potency, µM (titrated, usually from 28.7 µM), for the others: top-dose activity change, negative = inhibition, most hits filed as inhibitors; 310,000 tested, 5.9% active; also: potency is read from the fitted curve at half-maximal effect; % is scaled to controls: 0 for no effect and ±100 for the full control effect
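Compounds are pin-transferred into medium, infected erythrocytes (2% hematocrit, 0.1% parasitemia final) are added, and plates sit one parasite generation at 37 C in 5% CO2. Detection reagent is then added and luminescence measured.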
Active calls of the source: *; i = inactive; u = inconclusive; x = no result given; [ ] = dose if it differs, or a comment. Shown are actives, neighbours in structure and some others; about 21% of the full set was active somewhere. Unless noted, calls follow the shape of the dose curve; as a rule, active = well fitted curve in the direction sought with a large enough effect; inconclusive = small, poorly fitted or top-dose-only effect, or another doubt; inactive = no such curve, though single readings can be large; an effect the other way counts as inactive or inconclusive.

SMILES	AMA1 RON2 block	Pf growth 96h	HCV inhibitor	Cycloheximide cs	Shiga toxin inh	Pf growth 48h
CCCNc1nc2c(c(=O)n(C)c(=O)n2C)n1CCc1ccccc1	0.4%	u	14.1µM*	-1.6	-6.6	-16.2%
COc1ccc2nc(NC(=O)C3CCN(S(=O)(=O)c4cnc[nH]4)CC3)sc2c1	-7.4%	2.2%	4.2%	-3.6	-8.3	-26.7%
COC(=O)CCCC1=CC2=CC(=O)C(C)(OC(=O)c3cccs3)C(=O)C2=CN1Cc1ccc2c(c1)OCO2 (stereo unspecified)	-19.0%	u	1.1%	-2.7	-6.0	13.1µM*
CCOC(=O)C1=CC[C@@H](c2ccccc2)N(S(=O)(=O)c2ccc(C)cc2)[C@H]1C#N	0.5%	x	x	x	x	x
CC1(C(=O)NCc2cccnc2)CCN1C(=O)Cc1cccs1 (stereo unspecified)	-2.1%	x	x	x	x	x
Cn1c(CNc2ccc(O)cc2)nc2ccccc21	-24.2%	-20.5%	-4.6%	19.4*	75.3*	11.6%[0.00184 µM]
CCSc1ncc(/C=N/Nc2ccc([N+](=O)[O-])cc2)n1C	-3.9%	u	0.2%	25.2*	54.6*	53.2%
COC(=O)c1c(O)c2ccccc2[nH]c1=O	-14.6%	x	5.2%	-0.6	-2.6	-1.6%
Cc1cccc(NC(=O)c2ccc(CN3CCc4ccccc4C3)cc2)c1C	5.8%	u	u	6.4	-3.8	11.0%
NC(=O)c1ccccc1NC(=O)/C=C/C(=O)O	-11.0%	-37.8%	18.1%	35.0*	53.0*	x
O=C(N/N=C/c1cccc(O)c1)c1ccc(NC(=O)c2cccc([N+](=O)[O-])c2)cc1	9.8%	16.4%	u	16.6	34.3	u
COc1ccc(CNC(=O)CN2C(=O)C3CCCN3c3ncc(Cl)cc32)cc1 (stereo unspecified)	4.1%	x	u	-1.6	-6.4	u
COc1ccc(CCNc2nc(=S)[nH]c3cc(OC)c(OC)cc23)cc1OC	101.2%	u	u	-3.4	-17.0	u
FC(F)(F)COc1nc(N/N=C/c2cccnc2)nc(N2CCCCC2c2ccccn2)n1 (stereo unspecified)	11.1%	9.28µM*	u	-5.0	-6.7	11.7µM*
CC1(C(=O)NCc2ccccc2Br)CCN1Cc1ccc(-c2ccccn2)cc1 (stereo unspecified)	-12.4%	x	x	x	x	x
O=C(O)c1cn(-c2ccc(N3CCCC3)c(F)c2)c2c(F)c(F)c(F)cc2c1=O	u	1.7%	-9.1%	0.4	-11.4	19.0%
CC(C)Cn1c(N)c(C(=O)COC(=O)/C=C/c2ccccc2)c(=O)n(C)c1=O	-13.0%	10.4µM*	7.08µM*	x	x	u
CCOc1ccc(-c2cccc(NC(=O)c3ccco3)c2)nn1	11.7%	10.4µM*	0.0%	x	x	u
COc1ccc(C2Nc3ccccc3C(=O)N2NS(=O)(=O)c2ccc(C)cc2)cc1OC (stereo unspecified)	-3.8%	u	u	-2.2	-5.7	-11.4%
S=C(Nc1ccc(Br)cc1Cl)N1CCCC1	7.6%	2.08µM*	23.7%	-6.1	-17.8	-2.9%
C=CCn1c(C)cc(C2=NNC(=NCc3ccccc3)SC2)c1C	45.6%	10.4µM*	u	62.1*	110.9*	-19.5%
O=C(O)COn1c(-c2ccccc2)nc2ccc(Cl)cc21	4.9%	32.0%	15.5%	21.5*	39.7	0.8%
Cn1c(-c2ccc(F)cc2)cnc1SCC(=O)Nc1ccccc1	7.5%	u	u	14.9	6.5	-2.5%
O=C1CCC[C@@H]2CC(NCc3ccc(Cl)c(Cl)c3)C[C@@H]3CCN1[C@H]23 (stereo partly specified)	x	x	x	-4.6	i	x
Nc1nc2ncc(C(=O)c3cc(F)ccc3O)cc2s1	8.7%	u	0.7%	12.1	-4.5	-6.5%
SMILES	AMA1 RON2 block	Pf growth 96h	HCV inhibitor	Cycloheximide cs	Shiga toxin inh	Pf growth 48h
O=C(N/N=C\c1ccc([N+](=O)[O-])s1)c1cncc(Br)c1	25.8%	3.29µM*	10µM*	-3.0	-5.9	8.28µM*
Cc1csc(CN(C)C(=O)CC2C(=O)NCCN2Cc2ccc(F)cc2Cl)n1 (stereo unspecified)	33.0%	75.1%	0.8%	-2.1	-7.6	1.6%
COc1ccc(NC(=S)NC2CCCCCC2)c(OC)c1	-8.5%	2.6%	u	-10.4	47.7*	u
CCC(=O)Nc1cccc(C(=O)c2ccccc2)c1	-2.3%	x	-1.5%	10.6*	2.3	14.9%
Cc1cccc(NC(=S)N=Nc2c(O)[nH]c3ccccc23)c1	5.7%	2.94µM*	u	1.5	12.2	u
CCC(C)Sc1cccc(-c2nc3ccc(C)cn3c2NC2CCCCC2)c1 (stereo unspecified)	-24.8%	13.1µM*	-9.3%	x	x	8.28µM*
CCN(c1ccccc1)S(=O)(=O)c1ccc(OC)c(NC(=O)Cc2ccccc2OC)c1	-5.7%	13.1µM*	10µM*	x	x	11.7µM*
Cc1ccc(NC(=O)CCc2ccc(C)o2)c(C)c1	0.5%	45.6%	-14.1%	13.2	15.0	2.9%
N#CC1(NC(=O)COc2cccnc2[N+](=O)[O-])CCCCC1	-28.8%	21.7%	-17.6%	x	x	-0.7%
Cc1cc(C2=NNC(=NCCc3ccccc3)SC2)c(C)n1CC1CCCO1 (stereo unspecified)	44.9%	u	11.2µM*	46.5*	194.1*	u
CCN(CC)S(=O)(=O)c1ccc(S(=O)(=O)N2CCC(N3CCCCC3)CC2)cc1	-18.8%	386.2%	-2.1%	-4.6	11.1	-3.6%
COc1cc(/C=C/C(=O)OC2CC3CCC2(C)C3(C)C)ccc1O (stereo unspecified)	2.9%	3.2%	u	14.3*	22.7	u
COc1ccccc1C(=O)NCc1ccccc1	0.0%	-11.5%	7.5%	7.0	17.7	9.3%
OC[C@H]1O[C@H](OC[C@H]2OC(O)[C@H](O)[C@@H](O)[C@@H]2O)[C@H](O)[C@@H](O)[C@@H]1O (stereo partly specified)	-8.5%	23.3%	13.7%	x	x	-3.6%
CCCCOc1ccc(C(=O)N/N=C/c2cn[nH]c2-c2ccc(OC)c(OC)c2)cc1	36.4%	u	11.9%	-2.6	3.3	-5.9%
CCN1C[C@@H]2[C@@H]3C(=O)N(C)C(=O)[C@@H]3[C@](Cc3ccccc3)(C1=O)N2C(=O)c1ccc(Cl)c(Cl)c1	-2.5%	x	9.2%	x	x	x
CCN(c1ccccc1)S(=O)(=O)c1ccc(Cl)c(NC(=O)COC(=O)c2cccc(OC)c2O)c1	-14.8%	-0.6%	-23.6%	-2.0	-14.7	6.2%
COc1ccc2[nH]cc(C(=O)NCCc3ccccc3)c(=O)c2c1	-2.0%	-7.2%	-17.6%	20.3	28.5*	4.2%
CCN(c1ccccc1)S(=O)(=O)c1ccc(Cl)c(NC(=O)CNCc2ccccc2OC)c1	14.1%	x	11.2µM*	x	x	x
Cc1ccc(-c2nc3[nH]c(=O)cc(NC(=O)C(C)C)n3n2)cc1	13.5%	0.0828µM*	9.2%	-0.5	-3.6	0.294µM*
Cc1ccc(CSC2=Nc3ccccc3C3=NC(CCC(=O)NCc4ccco4)C(=O)N23)cc1 (stereo unspecified)	-12.0%	24.3%	6.0%	17.3	13.6	u
